High-throughput results deposited in PubChem BioAssay by National Center for Advancing Translational Sciences (NCATS).
HEK293 tox: HEK 293 cell cytotoxicity | HEK 293 viability, ATP luminescence (CellTiter-Glo), 48-72 h | AID 1345083 | Potency, µM (top dose mostly 115 µM), without a hit: top-dose activity change, negative = cytotoxicity, hits mostly inhibitors | 94,000 compounds, 6.6% hits; also: nearly all actives have a fitted effect of over 60% in size
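Luminescence from cellular ATP, measured with CellTiter-Glo, indicates HEK 293 viability. Cells plated at 250 cells/well are treated with compound for 48 or 72 hr at 37 degree Celsius before reagent addition.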
FLuc inh: blocks purified firefly luciferase enzyme activity; P08659; purified P. pyralis luciferase, luminescence, biochemical; Potency, µM (titrated, usually from 115 µM), usual class: inhibitors; 76,000 compounds, 2.5% hits; also: nearly all actives have a fitted effect of over 65% in size
Target sequence (P08659 whole entry, looked up): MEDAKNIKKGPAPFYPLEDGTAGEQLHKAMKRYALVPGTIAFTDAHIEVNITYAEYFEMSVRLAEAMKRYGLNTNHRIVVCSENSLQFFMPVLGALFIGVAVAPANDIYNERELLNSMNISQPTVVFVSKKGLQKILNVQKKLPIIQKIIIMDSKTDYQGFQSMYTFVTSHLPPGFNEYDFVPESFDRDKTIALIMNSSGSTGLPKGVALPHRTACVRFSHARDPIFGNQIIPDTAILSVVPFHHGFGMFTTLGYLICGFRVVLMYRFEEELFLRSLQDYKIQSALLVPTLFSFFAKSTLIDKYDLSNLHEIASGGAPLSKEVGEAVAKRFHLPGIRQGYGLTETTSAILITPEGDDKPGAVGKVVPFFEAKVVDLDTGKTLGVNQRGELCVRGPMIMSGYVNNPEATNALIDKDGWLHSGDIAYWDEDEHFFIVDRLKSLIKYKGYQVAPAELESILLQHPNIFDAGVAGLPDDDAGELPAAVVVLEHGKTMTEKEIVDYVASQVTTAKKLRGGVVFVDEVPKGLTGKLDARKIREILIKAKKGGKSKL
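Purified P. pyralis luciferase (10nM final) in 50mM Tris acetate pH 7.5, 10mM Mg acetate, 0.01% Tween-20, 0.05% BSA with 10uM D-luciferin and 10uM ATP. Compounds titrated qHTS. Luminescence imaged on CCD.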
hNpr1 antagonist: blocks ANP-stimulated signaling of human Npr1 receptor; P16066; HEK293 hNpr1 GloSensor cGMP, ANP-stimulated luminescence; Potency, µM (series often up to 46.3 µM), for inactives: at the highest dose activity change, negative = inhibition, hits mostly inhibitors; 76,000 compounds, 1.6% hits; calls by dose curve; also: nearly all actives have a fitted effect of over 60% in size
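HEK293 cells stably expressing human Npr1 and cGMP GloSensor pGS-40F, loaded 2 h with 2% GloSensor reagent, given compound 30 min at room temperature. Luminescence read before and 20 min after 0.1 nM hNppA.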
3T3 cytotox: cytotoxic compounds in NIH 3T3 cells; Potency, µM (top dose mostly 96.7 µM), for the others: at the highest dose activity change, negative = cytotoxicity, actives largely listed as inhibitors; 94,000 compounds, 4.3% hits; AID 1345082; NIH 3T3 viability, CellTiter-Glo ATP luminescence, 48-72 h; also: nearly all actives have a fitted effect of over 55% in size
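Cytotoxicity was measured by CellTiter-Glo ATP luminescence after 48 or 72 h compound exposure at 37 °C. Mouse NIH 3T3 fibroblasts were seeded at 400 cells/well and dosed by 23 nL pin transfer.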
* hit, by the source's call; [ ] = another dose, or the depositor's remark. An excerpt weighted towards active compounds, which were near 11% of everything screened. Unless noted, calls follow the shape of the dose curve; as a rule, active = well fitted curve in the direction sought with a large enough effect; inconclusive = small, poorly fitted or top-dose-only effect, or another doubt; inactive = no such curve, though single readings can be large; an effect the other way counts as inactive or inconclusive. % is scaled to controls: 0 for no effect and ±100 for the full control effect; potency is read from the fitted curve at half-maximal effect.

What do the screens show for `COc1ccc(C(=O)N[C@@H]2C=C[C@@H](c3c(C)nn(-c4ccc(C)c(Cl)c4)c3C)C2)cc1`?
HEK293 tox: inconclusive; FLuc inh: 32µM*; hNpr1 antagonist: inconclusive; 3T3 cytotox: inconclusive

Results for COc1ccc2nc3n(c2c1)[C@@H](CNCc1cnc2ccccc2c1)COC3 ?
HEK293 tox: -27%[172 µM]; FLuc inh: inactive; hNpr1 antagonist: -15%[70.6 µM]; 3T3 cytotox: -25%[138 µM]

How did O=C1NC(=NC2CCCCC2)C2(CCCN(Cc3ccccc3)C2)N1c1cc(F)cc(F)c1 (stereo not given) do in these assays?
HEK293 tox: inconclusive; 3T3 cytotox: 35µM*

How did CNC(=O)c1cc(C2CC2)nc2onc(C3CCCN3C(=O)c3ccc(F)cc3)c12 (stereo not given) do in these assays?
HEK293 tox: -16%; 3T3 cytotox: -16%

Results for O=C(Nc1ccc2c(N3CCCC3)ncnc2c1)c1ccccc1Cl ?
HEK293 tox: inconclusive; FLuc inh: inconclusive; hNpr1 antagonist: 0%; 3T3 cytotox: 25µM*

How did COCC(=O)N1CCN(C(=O)c2ccc(-c3ccc(OC)nn3)cc2)CC1 do in these assays?
HEK293 tox: -7%; 3T3 cytotox: -20%

Results for COc1ccc(-c2noc(CC3CCN(C(=O)Cc4ccsc4)CC3)n2)cc1 ?
HEK293 tox: 45µM*; FLuc inh: inactive; hNpr1 antagonist: inconclusive; 3T3 cytotox: inconclusive

Results for CSCCC(=O)N1CCc2[nH]nc(-c3ccc(C(F)(F)F)cc3)c2C1 ?
HEK293 tox: inconclusive; FLuc inh: inconclusive; hNpr1 antagonist: -14%; 3T3 cytotox: inconclusive

What do the screens show for `CCNC(=O)N[C@@H]1C=C[C@@H](c2c(C)nn(-c3ccc(C(C)(C)C)cc3)c2C)C1`?
HEK293 tox: 35µM*; FLuc inh: inconclusive; hNpr1 antagonist: 32µM*; 3T3 cytotox: inconclusive

Results for NC(=O)[C@H](CC1CCCCC1)NC(=O)[C@@H]1CN(C(=O)Nc2ccccc2)CCN1C(=O)C1CCNCC1 ?
HEK293 tox: 1%; FLuc inh: inactive; hNpr1 antagonist: 3%; 3T3 cytotox: -4%

How did CC(=O)N1CCN(C(=O)c2nc3cccnc3n(C3CC3)c2=O)CC1 do in these assays?
HEK293 tox: -1%[172 µM]; 3T3 cytotox: -9%[138 µM]

What do the screens show for `O=[S+]([O-])(c1cccs1)N1CCCC2(CC(Cc3ccccc3)=NO2)C1` (stereo not given)?
HEK293 tox: inconclusive; FLuc inh: inactive; hNpr1 antagonist: 0%; 3T3 cytotox: -28%

Results for CN1CCC(Oc2ncccc2NC(=O)c2ccncc2)C1 (stereo not given) ?
HEK293 tox: 6%; FLuc inh: inactive; hNpr1 antagonist: -1%; 3T3 cytotox: inactive

Results for F[C@@H]1CN(CC2CC2)C[C@@H]1OCc1nc2ccccc2o1 ?
HEK293 tox: -10%[230 µM]; FLuc inh: 35µM*; hNpr1 antagonist: 1%[70.6 µM]; 3T3 cytotox: -13%[174 µM]

What do the screens show for `O=C(NCc1ccccc1F)c1ccc2nnc(C3CCOCC3)n2c1`?
HEK293 tox: 1%; 3T3 cytotox: -14%

Results for O=C(NCC1CC1)c1csc(N2CCN(c3ccccc3F)CC2)n1 ?
HEK293 tox: 35µM*; FLuc inh: inactive; hNpr1 antagonist: -24%; 3T3 cytotox: 13µM*

Results for CN(C)c1ccc(-c2ccnc(N[C@H]3CO[C@H]4[C@@H]3OC[C@H]4OC(=O)NCc3ccccc3)n2)cc1 ?
HEK293 tox: inconclusive; FLuc inh: inactive; hNpr1 antagonist: -4%; 3T3 cytotox: -20%

What do the screens show for `CCOc1ccccc1NC(=O)Cn1cccc1-c1nc(-c2ccc(F)cc2)no1`?
HEK293 tox: inconclusive; FLuc inh: inactive; hNpr1 antagonist: inconclusive; 3T3 cytotox: inconclusive

Results for CC(C)Oc1ccc(CN2CCC(CO)(Cc3ccccc3Cl)CC2)cc1CO ?
HEK293 tox: inconclusive; FLuc inh: inactive; hNpr1 antagonist: 0%; 3T3 cytotox: 25µM*

Results for CC(=O)N1CCNc2cc(-c3ccc(Oc4ccccc4)cc3)ncc2C1 ?
HEK293 tox: 71µM*; FLuc inh: 20µM*; hNpr1 antagonist: -19%[70.6 µM]; 3T3 cytotox: inconclusive

Results for CCC1Oc2ccc(NC(=O)c3cccc(OC)c3)cc2CN(Cc2ccccc2)C1=O (stereo not given) ?
HEK293 tox: 45µM*; FLuc inh: inactive; hNpr1 antagonist: -23%; 3T3 cytotox: inconclusive

What do the screens show for `COc1ccc(Cl)cc1-c1ccc2c(c1)C(=O)N1CC[C@H](NC(=O)c3cccs3)[C@H]1C(=O)N2`?
HEK293 tox: 35µM*; FLuc inh: inactive; hNpr1 antagonist: inconclusive; 3T3 cytotox: inconclusive

How did CN(C)C(=O)N1CCC2(CC1)CC(c1cccc(C(F)(F)F)c1)=NO2 do in these assays?
HEK293 tox: 45µM*; 3T3 cytotox: inconclusive

What do the screens show for `Cc1ccc(CNC(=O)C2(c3ccc(NC(=O)C4CC4)cc3)CCCCC2)o1`?
HEK293 tox: 45µM*; FLuc inh: inactive; hNpr1 antagonist: -10%; 3T3 cytotox: inconclusive

How did O=C1CCC2(CNC(=O)NCCc3ccccc3)CCCC=C2N1 (stereo not given) do in these assays?
HEK293 tox: -12%; 3T3 cytotox: -12%

How did O=C(NCc1ccc(F)c(F)c1)c1ccc2nc(-c3cccnc3)oc2c1 do in these assays?
HEK293 tox: inconclusive; 3T3 cytotox: -20%[138 µM]

What do the screens show for `COc1cccc(N2C(=O)NC(=NC3CCCC3)C23CCN(CC2CCCCC2)C3)c1` (stereo not given)?
HEK293 tox: inconclusive; 3T3 cytotox: 32µM*

How did COc1ccc(OC)c(CN2CCNc3cnc(OCc4cccnc4)cc3C2)c1 do in these assays?
HEK293 tox: inconclusive; FLuc inh: inactive; hNpr1 antagonist: -11%[70.6 µM]; 3T3 cytotox: inconclusive

What do the screens show for `O=C(c1ccccc1Cl)N1CCC(C(=O)N2CCC(N3Cc4cccn4C3=O)CC2)CC1`?
HEK293 tox: -27%; 3T3 cytotox: -22%

Results for CCN1C(=O)CCc2cc(NC(=O)c3ccc(F)cc3)ccc21 ?
HEK293 tox: 40µM*; FLuc inh: inconclusive; hNpr1 antagonist: 2%; 3T3 cytotox: inconclusive

How did CC(=O)N1Cc2ccccc2CC2(CCN(Cc3ccncc3)C2)C1 (stereo not given) do in these assays?
HEK293 tox: -16%; 3T3 cytotox: -10%

What do the screens show for `Cn1cccc1CN1CCCCCCNC(=O)[C@@H]2CCC[C@@H]21`?
HEK293 tox: -29%; FLuc inh: inactive; hNpr1 antagonist: 3%; 3T3 cytotox: -11%

What do the screens show for `O=C(NCc1ccc(F)cc1)c1nc2sccn2c1-c1ccccc1`?
HEK293 tox: -7%; 3T3 cytotox: -24%

How did COc1ccc([C@H]2C[C@@H](O)[C@@H](O)[C@@H]2NCc2ccc(Cl)cc2)cc1 do in these assays?
HEK293 tox: 100µM*; FLuc inh: inactive; hNpr1 antagonist: -21%[70.6 µM]; 3T3 cytotox: inconclusive

What do the screens show for `C1=CC[C@H]2CN(c3nccc(-c4ccccn4)n3)C[C@H]2C1`?
HEK293 tox: 45µM*; FLuc inh: inactive; hNpr1 antagonist: -13%; 3T3 cytotox: inconclusive
